The record followed here is PubChem BioAssay (NCATS).

Molecules are shown by their SMILES. Records with an inconclusive call do not appear. The source made the active and inactive calls. Unless noted, the call rests on the fitted dose curve; in most records, active means well fitted curve in the direction sought with a large enough effect; inconclusive means small, poorly fitted or top-dose-only effect, or another doubt; inactive means no such curve, though single readings can be large; an effect the other way counts as inactive or inconclusive.

Test [1] concerns the target Lysosomal acid glucosylceramidase (Homo sapiens) (UniProt P04062). Nature of the test: Glucocerebrosidase-p2 (AID 348; in the data active means potency below about 10 µM; further: potency means the concentration at half of the fitted maximal effect). To be noted: purified GBA, blue fluorogenic substrate, 40 min. Summed up: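 Compounds titrated from 0.6 nM upwards against 0.2 nM enzyme in pH 5.9 citric acid/KH2PO4, taurocholate, tween-20; blue fluorogenic substrate 80 uM, 40 min room temperature, stopped and read Ex 365/Em 440 for AC50.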

The nature of test [2]: AP1 Signaling Pathway (AID 357; active means well fitted curve in either direction with a large enough effect, not every such curve was filed as active;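 further: ME-180 reporter cells stimulated with EGF at its EC50 level; on the % scale 0 is the no-effect control and ±100 the full control effect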). To be noted: ME-180 AP-1-bla reporter, EGF-induced, beta-lactamase ratio, 5 h; at 7.69 µM (top of the series) unless noted. The method, boiled down:
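A ratiometric CCF4 readout (405 nm excitation; 460 and 530 nm emission) quantified AP-1-driven beta-lactamase in ME-180 cells after 5 h with compound and EC50 EGF; AC50 values were derived for activators and inhibitors.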

The target of test [3] is Cytochrome P450 1A2 (Homo sapiens) (UniProt P05177). In words: p450-cyp1a2 (AID 410; calls by dose curve; further: potency means the concentration at half of the fitted maximal effect). Summed up:
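Luminescent readout of luciferin formed from Luciferin-ME by human CYP1A2; data normalized against complete inhibition by 57 uM furafylline. Enzyme 20nM, substrate 100uM at Km, 100mM KPO4 buffer, 60 min reaction at room temperature.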

Test [4] is described as follows: NFAT Signaling Pathway (AID 444; active means well fitted curve in either direction with a large enough effect, not every such curve was filed as active;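 further: carbachol stimulus at about its EC50 of 1 µM final; on the % scale 0 is the no-effect control and ±100 the full control effect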). The following applies: Jurkat NFAT-bla M1, carbachol, beta-lactamase ratio, 5 h; at 7.69 µM (top of the series) unless noted. The method, boiled down:
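Jurkat cells with NFAT-driven β-lactamase reporter and co-expressed M1 receptor, stimulated with carbachol (final 1 uM, ~EC50), compound titration, 5 h at 37 °C. CCF4 loaded 1 h at RT; 460/530 nm ratio gave %activity and AC50.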

The nature of test [5]: Stat Signaling Pathway (AID 446; active means well fitted curve in either direction with a large enough effect, not every such curve was filed as active;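 further: ME-180 cervical cancer cells given 40 pM IL-6 alongside compound; SIE-controlled beta-lactamase reporter measured as 460/530 nm FRET emission ratio; on the % scale 0 is the no-effect control and ±100 the full control effect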). The following applies: ME-180 SIE beta-lactamase reporter, IL-6 stimulated, 5 h; at 7.69 µM (top of the series) unless noted. The method, boiled down: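 ME-180 cells carrying a SIE-driven beta-lactamase reporter are stimulated with 40 pM IL-6 for 5 h at 37C in the presence of compound. The 460/530 nm FRET substrate ratio is read after 2.5 h at RT. Data are normalised to 300 pM IL-6 and to 125 nM JAK inhibitor controls.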

Test [6] concerns the target Glucocorticoid receptor (Homo sapiens) (UniProt P04150). Nature of the test: GR-GFP Redistribution (AID 450;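 active means compounds whose dose series gives a full or clear partial fitted curve of increased nuclear translocation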; further: potency means the concentration at half of the fitted maximal effect). The following applies: U2OS GR-GFP nuclear translocation, laser cytometry, 2 h.
The target of test [7] is Mitogen-activated protein kinase 10 (Mus musculus) (UniProt Q61831). Nature of the test: JNK3 AlphaScreen Assay (AID 530; active means well fitted curve in either direction with a large enough effect, not every such curve was filed as active;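 further: kinase came from lysate of stimulated human HepG2 cells; signal reports phosphorylation of biotinylated GST-cJun 1-79 at Ser73 with 10 µM ATP; on the % scale 0 is the no-effect control and ±100 the full control effect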). Summed up: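 Pre-activated (IL-1β/TNFα) JNK3 in HepG2 lysates phosphorylates biotin-GST-cJun(1-79), 10 uM ATP; anti-phospho-cJun(Ser73) AlphaScreen read at room temperature, pH 7.6 Tris buffer. Compounds pre-incubated 15 min as titrations.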
For orientation: Bead proximity is the source of the signal in Alpha formats.

Test [8] can be described thus: qHTS Assay for Lipid Storage Modulators (AID 1519; calls by dose curve). To be noted: Drosophila S3 cells, BODIPY lipid droplet/cell ratio, laser cytometry, cells loaded with oleic acid; for activity change, negative = inhibition: at 57.5 µM (top of the series). The method, boiled down:
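Cells seeded at 5,000 per well were treated with compounds over a concentration series and loaded with oleic acid (400 uM, as added). Lipid droplet fluorescence (488 nm excitation, 500-530 nm channel) was read by laser-scanning cytometry and normalized to 20 uM Triacsin C.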
On the technique in general: In qHTS, concentration-response curves come from the screen itself.

Test [9] deals with Dual specificity protein kinase CLK4 (Homo sapiens) (UniProt Q9HAZ1). Nature of the test: qHTS Assay for Inhibitors of CDC-like Kinase 4 (Kinase-Glo Assay) (AID 1770). Further: nearly all actives have a fitted effect of over 65% in size. Further: potency means the concentration at half of the fitted maximal effect. The method, boiled down:
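Substrate mix (RS peptide 100 uM, ATP 1 uM) dispensed, compound pinned in, then Clk4 added to 25 nM final. Incubated 4.5 h at RT; Kinase-Glo reagent added, luminescence read after 5 min.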

For test [10] the target is unchanged. In words: qHTS Assay for Inhibitors of CDC-like Kinase 4 (ADP-FP Assay) (AID 1795).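 Further: recombinant human CLK4 phosphorylating RS repeat peptide at 1 µM ATP; on the % scale 0 is the no-effect control and ±100 the full control effect; nearly all actives have a fitted effect of over 60% in size.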 The method, boiled down: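 Clk4 6.25 nM; RS peptide 100 uM; ATP 1 uM; 25 mM Tris pH 7.5, 10 mM MgCl2; 1 h reaction. ADP detected via antibody/orange tracer FP displacement; TG003 positive control.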
Test [11] has as its target Ubiquitin carboxyl-terminal hydrolase 1 (Homo sapiens) (UniProt O94782). In words: Inhibitors of USP1/UAF1: Pilot qHTS (AID 504865).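 Further: rhodamine fluorescence freed from ubiquitin-rhodamine substrate followed over time; top concentration of the series differs between compounds; on the % scale 0 is the no-effect control and ±100 the full control effect; nearly all actives have a fitted effect of over 35% in size.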 Summed up: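 In 50mM HEPES pH 7.8 containing 0.5mM EDTA, 1mM TCEP, 0.1 mg/ml BSA and 0.01% Tween-20, 1nM USP1/UAF1 is exposed to compound for 15 min, then Ub-Rho (150nM final) is added and fluorescence is read over time.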
Test [12] can be described thus: Primary qHTS for small molecule stabilizers of the endoplasmic reticulum resident proteome: Secreted ER Calcium Modulated Protein (SERCaMP) assay (AID 1508630). Further: on the % scale 0 is the no-effect control and ±100 the full control effect. Summed up: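 GLuc-SERCaMP-expressing SH-SY5Y cells, pretreated 16 h with compound, are challenged with thapsigargin to empty ER calcium stores; after 4 h, coelenterazine is added directly to the medium and luminescence is imaged.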

In test [13] the target is Glucocorticoid receptor (Homo sapiens) (UniProt P04150). In words: GR-EFC Redistribution (AID 451; calls by dose curve; further: potency means the concentration at half of the fitted maximal effect). To be noted: CHO-K1 GR-EFC translocation, beta-gal luminescence, 2 h. The method, boiled down:
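CHO-K1 cells expressing nuclear EA and GR-ED fragments of b-gal; compounds titrated up to 46 uM final, 2 h at 37 C. GR nuclear translocation read as complemented b-gal luminescence after 1 h RT detection.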

In test [14] the target is 3',5'-cyclic-AMP phosphodiesterase 4B (Homo sapiens) (UniProt Q07343). Nature of the test: qHTS Assay for Inhibitors of PDE-IV (AID 607; active means well fitted activation curve with a large enough effect in the main read-out, with a control signal flat, not every such curve was filed as active; further: % of control where 0% means no effect). The method, boiled down: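 HEK293 ACTOne cells with CNG channel (1000/well), endogenous PDE4; membrane potential dye, compounds up to 22.9 uM final. Fluorescence Ex 535/Em 590; RO 20-1724 (100 uM final) as reference.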
The target in test [15] is Dual specificity protein kinase CLK4 (Homo sapiens) (UniProt Q9HAZ1). In words: qHTS Assay for Inhibitors of CDC-like Kinase 4 (ADP-Glo Assay) (AID 1771). Further: nearly all actives have a fitted effect of over 70% in size. Further: potency means the concentration at half of the fitted maximal effect. The method, boiled down:
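Luminescence from ADP-Glo reports ADP produced by 25 nM Clk4 acting on 100 uM RS repeat peptide with 1 uM ATP over 1 hr at room temperature; residual ATP is depleted before ADP is converted to ATP for detection.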

The target in test [16] is Cytochrome P450 3A4 (Homo sapiens) (UniProt P08684). Nature of the test: qHTS Assay for Activators of Cytochrome P450 3A4 (AID 885). Further: nearly all actives have a fitted effect of over 65% in size. Summed up: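 Human CYP3A4 (20 nM) with Luciferin-PPXE at 25 uM (its KM) in 200 mM KPO4; 10 min compound preincubation, then NADPH regeneration and 60 min reaction at RT. Luciferin read by luminescence; normalized to 57 uM ketoconazole full inhibition.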

Test [17] can be described thus: qHTS Assay for Identification of Small Molecule Agonists for Hypoxia Response Element Signaling Pathway (AID 914; active means well fitted activation curve with a large enough effect in the signal ratio, with a control signal flat, not every such curve was filed as active; the % refers to the signal ratio; further: % of control where 0% means no effect). To be noted: ME-180 (cervical carcinoma) HRE-bla reporter, beta-lactamase ratio, CoCl2, 17 h; activation: stronger effect = higher value. Summed up: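 Reporter activity (beta-lactamase, CCF4 460nm/530nm ratio) in HRE-bla ME-180 cells is recorded after 17 h compound exposure with EC50 CoCl2 at 37 degrees Celsius. AC50 values come from titration data.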

For test [18], the target named is Cytochrome P450 2C9 (Homo sapiens) (UniProt P11712). Nature of the test: qHTS Assay for Inhibitors and Substrates of Cytochrome P450 2C9 (AID 883). Further: potency means the concentration at half of the fitted maximal effect; nearly all actives have a fitted effect of over 60% in size. Summed up:
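Human CYP2C9 (10nM) with Luciferin-H at 100uM (its KM) in 25mM KPO4; compound preincubated 10 min at 37C, then NADPH regeneration for 60 min at 37C. Luciferin read by luminescence after detection reagent; normalized to 57uM sulphaphenazole as full inhibition.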

Test [19] concerns the target Cytochrome P450 3A4 (Homo sapiens) (UniProt P08684). Nature of the test: qHTS Assay for Inhibitors and Substrates of Cytochrome P450 3A4 (AID 884). Further: potency means the concentration at half of the fitted maximal effect; nearly all actives have a fitted effect of over 50% in size. The method, boiled down:
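20 nM human CYP3A4 with 25 uM Luciferin-PPXE (at KM) in 200 mM KPO4, preincubated 10 min with compound; NADPH regeneration started a 60 min RT reaction. Luciferin detected by luminescence, normalized to 57 uM ketoconazole as full inhibition.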

Test [20] addresses Cytochrome P450 2C19 (Homo sapiens) (UniProt P33261). Nature of the test: qHTS Assay for Inhibitors and Substrates of Cytochrome P450 2C19 (AID 899). Further: potency means the concentration at half of the fitted maximal effect; nearly all actives have a fitted effect of over 60% in size. Summed up:
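5 nM human CYP2C19 with 10uM Luciferin-H EGE (at KM) in 50mM KPO4, compound preincubated 10 min at 37C, then NADPH regeneration for 60 min at 37C. Luciferin read by luminescence after detection reagent; normalized to 57uM ketoconazole as full inhibition.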

[21] abbreviates: measured here: cell count channel max response.
The mark [22] stands for this setting: measured here: lipid channel max response.

Sequence of Lysosomal acid glucosylceramidase (Homo sapiens) (P04062 whole entry, looked up): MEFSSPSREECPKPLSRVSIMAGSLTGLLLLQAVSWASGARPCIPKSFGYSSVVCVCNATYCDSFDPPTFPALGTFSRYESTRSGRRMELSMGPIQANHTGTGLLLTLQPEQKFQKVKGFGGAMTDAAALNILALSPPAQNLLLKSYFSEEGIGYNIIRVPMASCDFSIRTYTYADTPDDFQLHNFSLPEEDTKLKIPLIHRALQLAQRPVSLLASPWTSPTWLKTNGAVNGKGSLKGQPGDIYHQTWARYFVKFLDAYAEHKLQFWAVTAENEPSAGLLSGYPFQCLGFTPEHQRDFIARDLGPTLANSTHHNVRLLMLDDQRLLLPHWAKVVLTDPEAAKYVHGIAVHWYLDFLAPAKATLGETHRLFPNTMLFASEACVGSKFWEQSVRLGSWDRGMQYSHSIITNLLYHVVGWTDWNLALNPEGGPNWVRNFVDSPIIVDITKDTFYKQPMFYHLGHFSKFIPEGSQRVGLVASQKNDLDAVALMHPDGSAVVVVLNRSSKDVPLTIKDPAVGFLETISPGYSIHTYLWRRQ
Sequence of 3',5'-cyclic-AMP phosphodiesterase 4B (Homo sapiens) (Q07343 whole entry, looked up): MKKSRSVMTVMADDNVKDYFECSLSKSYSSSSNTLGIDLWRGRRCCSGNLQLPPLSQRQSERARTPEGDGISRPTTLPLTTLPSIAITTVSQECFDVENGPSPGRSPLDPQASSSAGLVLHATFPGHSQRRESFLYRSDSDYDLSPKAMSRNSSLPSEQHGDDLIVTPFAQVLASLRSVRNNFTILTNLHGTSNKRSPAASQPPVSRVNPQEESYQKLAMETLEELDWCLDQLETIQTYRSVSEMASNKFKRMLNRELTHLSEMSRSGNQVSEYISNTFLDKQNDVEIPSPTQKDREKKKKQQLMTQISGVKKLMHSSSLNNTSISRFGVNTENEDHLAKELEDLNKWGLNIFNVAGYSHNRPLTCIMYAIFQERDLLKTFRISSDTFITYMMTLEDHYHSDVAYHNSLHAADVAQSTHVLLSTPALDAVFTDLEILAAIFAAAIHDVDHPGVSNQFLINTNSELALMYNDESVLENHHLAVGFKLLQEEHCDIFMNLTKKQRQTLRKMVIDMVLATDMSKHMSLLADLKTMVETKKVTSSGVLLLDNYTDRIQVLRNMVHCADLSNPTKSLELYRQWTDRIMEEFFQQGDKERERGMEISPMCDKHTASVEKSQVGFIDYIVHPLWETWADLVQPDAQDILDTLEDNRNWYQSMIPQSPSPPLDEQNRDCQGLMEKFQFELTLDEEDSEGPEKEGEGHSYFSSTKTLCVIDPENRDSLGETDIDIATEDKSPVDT
Sequence of Ubiquitin carboxyl-terminal hydrolase 1 (Homo sapiens) (O94782 whole entry, looked up): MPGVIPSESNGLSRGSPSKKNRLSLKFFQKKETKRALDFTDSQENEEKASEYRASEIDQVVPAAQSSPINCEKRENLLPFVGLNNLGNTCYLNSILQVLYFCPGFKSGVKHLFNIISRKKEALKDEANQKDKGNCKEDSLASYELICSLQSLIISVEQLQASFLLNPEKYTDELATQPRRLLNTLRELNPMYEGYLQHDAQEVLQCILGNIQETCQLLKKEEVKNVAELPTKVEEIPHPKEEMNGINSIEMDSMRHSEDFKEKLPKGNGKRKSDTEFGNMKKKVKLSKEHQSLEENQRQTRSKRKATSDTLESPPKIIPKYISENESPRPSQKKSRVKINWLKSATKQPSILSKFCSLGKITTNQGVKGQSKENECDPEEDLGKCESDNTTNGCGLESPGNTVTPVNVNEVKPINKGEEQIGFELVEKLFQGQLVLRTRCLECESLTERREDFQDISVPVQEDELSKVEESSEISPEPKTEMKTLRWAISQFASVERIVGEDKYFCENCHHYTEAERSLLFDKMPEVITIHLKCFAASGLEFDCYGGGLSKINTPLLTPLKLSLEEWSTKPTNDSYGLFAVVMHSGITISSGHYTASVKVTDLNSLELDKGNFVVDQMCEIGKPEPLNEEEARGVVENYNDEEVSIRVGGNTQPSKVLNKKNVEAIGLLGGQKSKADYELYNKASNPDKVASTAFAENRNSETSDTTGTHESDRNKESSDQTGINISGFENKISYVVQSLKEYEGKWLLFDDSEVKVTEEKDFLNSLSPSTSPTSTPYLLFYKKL
Sequence of Glucocorticoid receptor (Homo sapiens) (P04150 whole entry, looked up, the tested form may be a part): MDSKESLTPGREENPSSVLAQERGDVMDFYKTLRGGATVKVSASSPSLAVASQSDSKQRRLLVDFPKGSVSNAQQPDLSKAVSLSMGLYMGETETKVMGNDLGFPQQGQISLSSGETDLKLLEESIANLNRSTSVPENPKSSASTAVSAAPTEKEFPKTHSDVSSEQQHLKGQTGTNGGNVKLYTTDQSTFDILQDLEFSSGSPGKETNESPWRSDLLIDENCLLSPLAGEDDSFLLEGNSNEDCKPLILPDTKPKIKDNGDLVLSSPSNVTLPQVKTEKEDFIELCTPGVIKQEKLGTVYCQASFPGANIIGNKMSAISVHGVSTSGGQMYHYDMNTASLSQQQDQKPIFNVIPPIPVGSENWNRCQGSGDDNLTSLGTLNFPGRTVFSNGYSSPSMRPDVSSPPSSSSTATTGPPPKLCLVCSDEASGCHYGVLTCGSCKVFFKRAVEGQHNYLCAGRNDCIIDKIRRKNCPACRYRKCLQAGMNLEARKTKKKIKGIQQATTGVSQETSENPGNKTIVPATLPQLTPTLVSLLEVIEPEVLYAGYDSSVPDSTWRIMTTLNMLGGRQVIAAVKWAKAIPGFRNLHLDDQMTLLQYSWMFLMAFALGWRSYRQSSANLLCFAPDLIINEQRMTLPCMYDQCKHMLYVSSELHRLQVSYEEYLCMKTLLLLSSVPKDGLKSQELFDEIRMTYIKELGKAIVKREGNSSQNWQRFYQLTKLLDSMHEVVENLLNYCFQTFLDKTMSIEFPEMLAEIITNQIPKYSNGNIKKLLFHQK
Sequence of Dual specificity protein kinase CLK4 (Homo sapiens) (Q9HAZ1 whole entry, looked up): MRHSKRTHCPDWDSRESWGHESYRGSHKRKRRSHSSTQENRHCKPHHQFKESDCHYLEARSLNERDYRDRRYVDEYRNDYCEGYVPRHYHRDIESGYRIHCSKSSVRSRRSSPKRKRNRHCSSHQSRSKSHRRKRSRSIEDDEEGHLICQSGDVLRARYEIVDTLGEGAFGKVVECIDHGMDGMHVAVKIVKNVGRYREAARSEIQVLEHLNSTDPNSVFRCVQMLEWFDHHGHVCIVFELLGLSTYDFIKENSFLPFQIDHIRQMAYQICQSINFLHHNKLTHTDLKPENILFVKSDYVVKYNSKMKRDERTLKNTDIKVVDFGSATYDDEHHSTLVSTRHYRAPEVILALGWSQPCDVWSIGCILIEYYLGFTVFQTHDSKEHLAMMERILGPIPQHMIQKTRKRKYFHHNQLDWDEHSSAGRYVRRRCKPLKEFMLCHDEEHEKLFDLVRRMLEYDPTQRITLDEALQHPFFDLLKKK
Sequence of Cytochrome P450 1A2 (Homo sapiens) (P05177 whole entry, looked up): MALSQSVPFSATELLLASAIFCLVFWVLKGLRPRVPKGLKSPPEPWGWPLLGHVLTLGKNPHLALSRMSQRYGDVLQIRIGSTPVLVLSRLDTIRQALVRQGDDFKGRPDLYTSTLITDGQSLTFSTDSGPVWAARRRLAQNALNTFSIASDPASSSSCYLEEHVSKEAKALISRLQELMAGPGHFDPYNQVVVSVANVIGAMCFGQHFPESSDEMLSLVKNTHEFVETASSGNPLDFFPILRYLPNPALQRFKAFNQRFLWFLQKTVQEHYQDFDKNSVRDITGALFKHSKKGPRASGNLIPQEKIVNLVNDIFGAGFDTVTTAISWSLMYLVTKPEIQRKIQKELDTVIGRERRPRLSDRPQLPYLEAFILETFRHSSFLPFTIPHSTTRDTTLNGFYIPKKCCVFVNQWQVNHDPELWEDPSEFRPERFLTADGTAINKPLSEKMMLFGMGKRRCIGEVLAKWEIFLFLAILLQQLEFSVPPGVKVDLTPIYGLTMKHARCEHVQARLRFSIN
Sequence of Cytochrome P450 3A4 (Homo sapiens) (P08684 whole entry, looked up): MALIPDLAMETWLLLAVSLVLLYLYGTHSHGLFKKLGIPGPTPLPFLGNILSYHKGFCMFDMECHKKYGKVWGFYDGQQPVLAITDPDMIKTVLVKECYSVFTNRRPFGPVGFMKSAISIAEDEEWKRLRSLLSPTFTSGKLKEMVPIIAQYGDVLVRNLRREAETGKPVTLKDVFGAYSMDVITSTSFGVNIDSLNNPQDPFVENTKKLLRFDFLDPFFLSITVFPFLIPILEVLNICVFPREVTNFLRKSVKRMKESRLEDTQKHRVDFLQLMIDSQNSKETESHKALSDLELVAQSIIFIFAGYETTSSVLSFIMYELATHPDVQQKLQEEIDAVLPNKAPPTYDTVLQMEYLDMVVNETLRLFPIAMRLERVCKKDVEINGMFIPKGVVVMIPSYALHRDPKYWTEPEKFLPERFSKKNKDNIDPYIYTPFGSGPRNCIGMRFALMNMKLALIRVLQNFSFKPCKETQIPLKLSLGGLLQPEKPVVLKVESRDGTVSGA
Sequence of Cytochrome P450 2C9 (Homo sapiens) (P11712 whole entry, looked up): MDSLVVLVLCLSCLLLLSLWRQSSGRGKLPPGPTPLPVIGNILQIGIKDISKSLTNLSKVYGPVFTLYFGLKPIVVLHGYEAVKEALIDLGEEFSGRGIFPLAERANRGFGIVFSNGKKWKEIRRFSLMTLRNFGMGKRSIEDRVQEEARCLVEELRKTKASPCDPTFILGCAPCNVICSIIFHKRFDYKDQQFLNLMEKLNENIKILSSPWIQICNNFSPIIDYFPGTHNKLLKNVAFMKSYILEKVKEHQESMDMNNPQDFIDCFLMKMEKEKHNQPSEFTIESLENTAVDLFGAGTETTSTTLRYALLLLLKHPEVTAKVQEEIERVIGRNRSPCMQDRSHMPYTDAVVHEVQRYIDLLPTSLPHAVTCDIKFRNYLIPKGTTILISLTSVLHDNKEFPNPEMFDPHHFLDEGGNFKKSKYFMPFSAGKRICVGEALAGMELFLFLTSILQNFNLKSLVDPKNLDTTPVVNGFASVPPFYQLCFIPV

As for `c1csc(CNc2ccnc(-c3ccoc3)n2)c1`, the Potency in [1] was > 11.4 µM (inactive); in test [3], 1 µM (active); in test [6], > 46 µM (inactive). Further, the results for the activity change, negative = inhibition in [2], in test [4] and in [8] were 8.64% (inactive), -0.203% (inactive) and 5% (inactive), respectively. Further, the activity, negative = inhibition in test [5] was 10.3% (inactive). Further, the outcome in test [7] was inactive. The max response in test [8] (setting [21]) turned out to be 21.1%; in test [8] (setting [22]), 20.9%. Further, the Potency entry in test [9], in test [10], in test [11] and in [12] was “inactive” throughout.

On to `COc1ccc(-n2c(=O)c(-c3ccc(Cl)cc3)nc3cnc(N4CCNCC4)nc32)cc1`, for which the Potency in test [1] is > 11.4 µM (inactive); in [3] it was 12.6 µM (active); in [13] it was > 46 µM (inactive). Moreover, the Potency entry in test [14], in [9], in test [15], in test [11] and in test [12] was “inactive” throughout. Besides, in test [8], the activity change, negative = inhibition is 5.55% (inactive). Further, the max response is 9.83% in [8] (setting [21]) and 16.5% in test [8] (setting [22]).

As for `CCNc1ncc2ncc(=O)n(Cc3cccs3)c2n1`, the Potency in [1] was > 11.4 µM (inactive); in test [3], 2 µM (active); in test [6], > 9.22 µM (inactive); in test [13], > 46 µM (inactive); in test [9] it was 3.16 µM (active); in [15], 5.62 µM (active). The results for the activity change, negative = inhibition in test [4] and in test [8] were -8.48% (inactive) and 5.21% (inactive), respectively. Also, in test [7], the call was inactive. In addition, the Potency result in test [14], in test [16], in test [11] and in test [12] was “inactive” in each case. In [17], the activation was -28.8% (inactive). In addition, the max response in [8] (setting [21]) was determined as 12.7%; in test [8] (setting [22]), 16.4%.

Take `COc1ncc2nc(-c3ccc(F)cc3)c(=O)n(-c3ccccc3)c2n1`: the Potency in test [1] was > 11.4 µM (inactive); in test [6], > 9.22 µM (inactive); in test [13], > 46 µM (inactive). Besides, the activity change, negative = inhibition in [2] is -5.39% (inactive); in test [8], 2.16% (inactive). For the same compound, the activity, negative = inhibition in test [5] was -2.33% (inactive). Besides, the call in [7] was inactive. The Potency result in [14], in test [9], in test [15], in [11] and in test [12] was “inactive” throughout. Moreover, the max response in test [8] (setting [21]) was -0.95%; in test [8] (setting [22]), -1.99%.

Take `COc1ccc(CNc2ncnc3ccc(-c4cccc(NS(C)(=O)=O)c4)cc23)c(OC)c1`: the Potency in [1] was > 11.4 µM (inactive); in test [3], 7.94 µM (active); in [6], > 46 µM (inactive); in [13] it was > 46 µM (inactive); in test [18], 0.501 µM (active); in [19], 2 µM (active). Besides, the Potency in test [20] is 2.51 µM (active); in test [9], 11.2 µM (active); in test [15], 25.1 µM (active). In addition, in test [5], the activity, negative = inhibition was -11.9% (inactive). Also, the compound was called inactive in [7]. The Potency entry in test [16], in [11] and in [12] was “inactive” throughout. Further, the activity change, negative = inhibition in test [8] is -4.77% (inactive). The max response in test [8] (setting [21]) is -8.13%; in test [8] (setting [22]), -11.3%.

In the case of `O=c1c(-c2cccs2)nc2cnc(N3CCOCC3)nc2n1-c1ccccc1`, the Potency was > 11.4 µM (inactive) in test [1], 5.01 µM (active) in test [3], > 9.22 µM (inactive) in test [6] and > 46 µM (inactive) in [13]. For the same compound, the values for the activity change, negative = inhibition in test [2], in test [4] and in [8] were 25.6% (inactive), 2.23% (inactive) and -15.1% (inactive), respectively. Further, the Potency entry in test [16], in [9], in [10] and in test [12] was “inactive” in each case. For the same compound, the results for the max response in test [8] (setting [21]) and in [8] (setting [22]) were 13.7% and -6.13%, respectively.
